# Reference: the supplement of paper PMC9694430
# Where “and” joins values, the source holds several entries; their conditions need not be identical. Equal entries are not always repeated. Structures can show the parent of a compound that is named as a salt.
# Tested on: LOC_OS01G13800-cb001
# Experiment: thermal shift delta Tm vs DMSO control; higher = stronger stabilization (binding)
# Conditions: 12.5 µM; protein concentration 2 µM
# Method in brief: (§1)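 Heating from 25°C to 95°C at 0.05°C/s, fluorescence was recorded for 19.5 μl wells of 2 μM E. coli-expressed, purified rice kinase domain in 100 mM potassium phosphate pH 7.5, 150 mM NaCl, 10% glycerol and 5 × SYPRO Orange with compound in DMSO. Boltzmann fits gave melting temperatures for this differential scanning fluorimetry assay. The shift reported is the mean of three replicates against the DMSO-only protein.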
# 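Also: purified Escherichia coli-expressed rice kinase domain construct.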
row,Structure (SMILES),thermal shift delta Tm
1,COc1ccc2c(Oc3ccc(NC(=O)c4c(C)n(CC(C)(C)O)n(-c5ccccc5)c4=O)nc3)ccnc2c1,-0.07 °C
2,COc1ncc(-c2ccc3nccc(-c4ccnnc4)c3c2)cc1NS(=O)(=O)c1ccc(F)cc1F,0.27 °C
3,Cc1c[nH]c(/C=C2\C(=O)Nc3ccccc32)c1CCC(=O)O,0 °C
4,Cc1cc(Nc2cc(Cl)nc(Oc3ccc([N+](=O)[O-])cc3)n2)n[nH]1 [Autophinib],-0.1 °C
5,O=C(c1ccc(/C=C/c2n[nH]c3ccccc23)cc1)N1CCNCC1,-0.18 °C
6,COc1ccc(CNC(=O)Nc2ncc([N+](=O)[O-])s2)cc1,0.54 °C
7,Cc1cc2c(F)c(Oc3ncnn4cc(OC[C@@H](C)O)c(C)c34)ccc2[nH]1,0.42 °C
8,C=CC(=O)Nc1cccc(Oc2nc(Nc3ccc(N4CCN(C)CC4)cc3)nc3ccsc23)c1,0.55 °C
9,O=c1cc(N2CCOCC2)oc2c(-c3ccc4c(c3)OCCO4)csc12,-0.36 °C
10,c1nc2c(NC3CCCCC3)nc(Nc3ccc(N4CCOCC4)cc3)nc2[nH]1 [Reversine],0.43 °C

# Tested on: LOC_OS01G14860-cb001
# Experiment: as above
# Conditions: 12.5 µM; protein concentration 2 µM
# Method in brief: as §1
row,Structure (SMILES),thermal shift delta Tm
1,C[C@H](CN(C)C)Oc1nc(Nc2cc3cccc(Cl)c3cn2)cnc1C#N,0.9 °C
2,CN1c2ccccc2C(=O)Nc2cnc(Nc3ccc(N4CCC(O)CC4)cc3)nc21,0.36 °C
3,CCNc1nc(Nc2cc(F)c(C(=O)N3CCOCC3)cc2OC)ncc1C(F)(F)F,1.18 °C
4,COc1cc2ncnc(Nc3ccc(Oc4ccccc4)cc3C)c2cc1OC,0.22 °C
5,O=C1NC(=O)/C(=C/c2cccc(C(F)(F)F)c2)S1,0.12 °C
6,COc1ccc(C(=O)Nc2sc3c(c2C(N)=O)CCCC3)cc1OC,0.19 °C
7,C#Cc1cccc(Nc2ncnc3cc(OCCOC)c(OCCO)cc23)c1,0.28 °C
8,FC(F)(F)c1ccc(/C=C/c2nc(COc3ccc(CCCCn4ccnn4)cc3)co2)cc1 [Mubritinib (TAK 165)],0.08 °C
9,CNC(=O)Nc1ccc(-c2nc(N3CC4CCC(C3)O4)c3cnn(C4CCC5(CC4)OCCO5)c3n2)cc1,0.37 °C
10,CC(C)(C)NS(=O)(=O)c1cncc(-c2cc(F)c3nc(N)nn3c2)c1,0.32 °C
11,C[C@@H]1CN(CC(=O)Nc2ccc3c(c2)Cc2cccc(-c4cc(=O)cc(N5CCOCC5)o4)c2S3)C[C@H](C)O1,1.89 °C
12,COCCOc1ccc2c(c1)ncn2-c1ccc2cccc(N3CCC(N)CC3)c2n1,1.89 °C
13,Cc1ccc(NC(=O)c2ccc(CN3CCN(C)CC3)cc2)cc1Nc1nc(-c2cccnc2)cs1 [Masitinib (AB1010)],0.16 °C
14,Cn1cc(-c2cnn3c(N)c(Br)c([C@@H]4CCCNC4)nc23)cn1,0.82 °C
15,COc1ccc(-c2cc3c(C)nc(N)nc3n([C@H]3CC[C@H](OCCO)CC3)c2=O)cn1,0.17 °C
16,Cc1ccc(S(=O)(=O)/C=C/C#N)cc1,-0.19 °C
17,"CCCS(=O)(=O)Nc1ccc(F)c(C(=O)c2c[nH]c3ncc(-c4ccc(Cl)cc4)cc23)c1F [Vemurafenib (PLX4032, RG7204)]",4.3 °C
18,C[C@@H](N)c1ccc(C(=O)Nc2ccnc3[nH]ccc23)cc1,1.44 °C
19,O=C(NC1CCNCC1)c1n[nH]cc1NC(=O)c1c(Cl)cccc1Cl,4.91 °C and 5.53 °C
20,NCC(=O)Nc1ccc(-n2nc(C(F)(F)F)cc2-c2ccc3c(ccc4ccccc43)c2)cc1,-0.8 °C
21,CCn1c(-c2nonc2N)nc2cnc(Oc3cccc(NC(=O)c4ccc(OCCN5CCOCC5)cc4)c3)cc21,6.06 °C
22,COc1cc2c3cc1Oc1c(OC)c(OC)cc4c1[C@@H](Cc1ccc(O)c(c1)Oc1ccc(cc1)C[C@@H]3N(C)CC2)N(C)CC4 [Berbamine (dihydrochloride)],-0.18 °C
23,COc1cc2ncc(-c3ccccc3)nc2cc1OC [Tyrphostin AG 1296],0.28 °C
24,C[C@H]1CNCCCN1S(=O)(=O)c1cccc2cncc(F)c12 [Ripasudil (K-115) hydrochloride dihydrate],0.24 °C
25,N#Cc1c(NC(=O)c2cccc3ccccc23)sc2c1CCCC2 [JNK Inhibitor IX],-0.15 °C
26,CC(C)N(CCC(=O)c1ccc2ccccc2c1)Cc1ccccc1,-0.01 °C
27,COC(=O)c1ccc2c(c1)NC(=O)/C2=C(\Nc1ccc(N(C)C(=O)CN2CCN(C)CC2)cc1)c1ccccc1 [Nintedanib (BIBF 1120)],1.18 °C
28,Nc1ccc(-c2ccc3ncc4ccc(=O)n(-c5cccc(C(F)(F)F)c5)c4c3c2)cn1 [Torin 2],2.07 °C
29,COc1ccc2c(Oc3ccc(NC(=O)c4c(C)n(CC(C)(C)O)n(-c5ccccc5)c4=O)nc3)ccnc2c1,1.58 °C
